“And” between values parts separate entries of the source, which are not always exact repeats. Equal entries are not always repeated. The source made the active and inactive calls. How the source made its calls: active means hit-call score of the fitted dose curve at least 0.9, where 1 is the maximum; inactive means score below 0.9.

Read-out in this test: X-box binding protein 1 (XBP1), XBP1 (gene 7494)
As to the kind of experiment: LTEA_HepaRG_XBP1: Life Technologies and Expression Analysis (LTEA) Assay for X-box binding protein 1 (XBP1) using HepaRG (AID 2283540). To be noted: mRNA level, 48 h; actives raise or lower the signal. The method, then:
LTEA_HepaRG is a cell based, multiplexed-readout assay that uses HepaRG, a human liver cell line, with measurements taken at 48 hours after chemical dosing on a 96-well plate.LTEA_HepaRG_XBP1 is one of 102 assay component(s) measured in the LTEA HepaRG cell culture assay. It is a marker of Diseases associated with XBP1 including Major Affective Disorder 7 and Bipolar Disorder.Data from the assay component LTEA_HepaRG_XBP1 was analyzed into 1 endpoint. This assay endpoint, LTEA_HepaRG_XBP1, was analyzed with bidirectional fitting relative to DMSO as the negative control and baseline of activity. Using a type of inducible reporter, measures of mRNA induction for gain or loss-of-signal activity can be used to understand regulation of transcription factor activity. To generalize the intended target to other relatable targets, this assay endpoint is annotated to the dna binding intended target family, where the subfamily is basic leucine zipper.
A total of 1060 chemcials from the ToxCast library were tested in eight-point concentration-response experiments. Cell culture and cytotoxicity assays were conducted at Thermo Fisher Scientific's Custom Services facility (Madison, WI). A single lot of human HepaRG cells (Thermo Fisher Scientific, Frederick, MD) was used for the cell culture experiments. 96-well format collagen type I coated plates of human HepaRG cells were prepared using established methods. Briefly, cryopreserved HepaRG cells were thawed, plated at a density of approximately 100,000 cells/well in HepaRG Thaw, Plate, and General Purpose media (HPRG770, Thermo Fisher Scientific), and incubated for 48 hours. 0.5% DMSO was selected as vehicle control to balance the requisite need of DMSO in HepaRG cultures to maintain differentiation (for example, baseline metabolism, proportions of hepatocytes vs. cholangiocytes), while enabling further hepatic receptor pathway activation (for example, PXR and CAR) in response to chemical exposure. 48 hours after plating, the culture medium was replaced with HepaRG Serum-Free Incudtion Media. Cells were exposed to each test chemical in duplicate and maintained in CO2 incubators for another 48 hours. Chemical plates were thawed to room temperature and 200x concentrations of treatment groups were prepared. 8-point conentration-reponse curves were made with the highest exposure at 100 uM, followed by half-log dilutions, all in 0.5% DMSO. Each test plate contained variouse controls, induction positive controls (1mM phenobarbital), cytotoxicity positive controls ([…] aflatoxin B1), vehicle controls (0.5% DMSO), and total lysis controls (0.5% DMSO). Cell morphology images were taken using an Essen IncuCyte FLR automated microscope, with six 96-well plates imaged in about 24 minutes. Images were captured and exported and JPEG files. Spent culture media was transfered to black-well plates for the LDH assay, and remaining media was sorted at -80 C for later use. Cells were treated with RLT buffer and frozen until shipped for gene expression analysis. Total RNA was isolated from the cell suspension in 75 uL of Buffer RLT (Qiagen, Germantown, MD 20874) by Quintiles/Expression Analysis (Durham, NC) using a custom isolation procedure. Total RNA from each plate well was transferred to a preamplification plate. Fluidigm's 96.96 Dynamic ArrayTM (Fluidigm, Amsterdam, the Netherlands) technology was used for gene expression analyses by quantitative reverse transcription polymerase chain reaction (qRT-PCR, performed by Quintiles/Expression Analysis, Durham, NC)89. Standard TaqManTM Assays (Applied Biosystems/ThermoFisher Scientific, Foster City, CA) were used to assess the expression of 93 genes selected based on their selectivity and sensitivity to important hepatic receptors known to be modulated by environmental chemicals; importance in human hepatocyte functionality; and hepatotoxicity. […]
In the case of `CCCCC(CC)CN1C(=O)C2C3C=CC(C3)C2C1=O` (stereo not given), the compound was called inactive.
Regarding `COC(=O)CSc1cc(N=c2sc(=O)n3n2CCCC3)c(F)cc1Cl`, the compound was classed as inactive.
The same measure, in the same setting: the entry for `CCCOC(=O)NCCCN(C)C` is “inactive”; for `CCCCCCC(C)OC(=O)COc1nc(F)c(Cl)c(N)c1Cl` (stereo not given) it is “inactive”.
Still for that read-out and setting: the entry for `CCOC(=O)COc1cc(-n2ncc(C(F)(F)F)c(C)c2=O)c(F)cc1Cl` is “inactive”.
As to `O=C(O)c1ccccc1`, the call was inactive.
Regarding `CCOC(=O)C(C)Oc1ccc(Oc2nc3ccc(Cl)cc3o2)cc1` (stereo not given), the compound was called inactive.
Turning to `C#C[C@]1(O)CC[C@H]2[C@@H]3CCC4=CC(=O)CC[C@@H]4[C@H]3CC[C@@]21CC`, the call was inactive.
Still for that read-out and setting: the entry for `COc1c(Cl)ccc(Cl)c1C(=O)O` is “inactive”; for `CCCCOC(=O)[C@@H](C)Oc1ccc(Oc2ccc(C(F)(F)F)cn2)cc1` it is “inactive”.
`CCCN(CCC)C(=O)SCC`: the compound was called inactive.
As for `N#CSCSc1nc2ccccc2s1`, the result was inactive.
`C[C@]12C[C@H](O)[C@H]3[C@@H](CCC4=CC(=O)CC[C@@]43C)[C@@H]1CC[C@@H]2C(=O)CO`: the compound was called inactive.
For the compound `COC(=O)c1ccccc1C(=O)O`, the compound was called inactive.
`C=CCOC(Cn1ccnc1)c1ccc(Cl)cc1Cl` (stereo not given): the compound was classed as inactive.
For the compound `C[C@]12CC[C@@H]3c4ccc(O)cc4C[C@@H](CCCCCCCCCS(=O)CCCC(F)(F)C(F)(F)F)[C@H]3[C@@H]1CC[C@@H]2O` (stereo not given in full), the AC50 is 0.0493 µM (active).
Regarding `CCCCOC(=O)C(C)Oc1ccc(Oc2ccc(C(F)(F)F)cn2)cc1` (stereo not given), the call was inactive.
The same measure, in the same setting: the result for `COCCO` reads “inactive”.
Consider `S=C(S)NCCNC(=S)S.[Mn+2].[S-]C([S-])=NCCN=C([S-])[S-].[Zn+2]`, for which the AC50 is 908 nM (active) and 953 nM (active).
Turning to `O=C(c1ccc(O)cc1O)c1ccc(O)cc1O`, the call was inactive.
For `CCN(CC)C(=O)c1cccc(C)c1`, the result was inactive.
Consider `S=C([S-])NCCNC(=S)[S-].[Mn+2]`, for which the concentration at half-maximal activity (AC50) is 3.17 µM (active).
Regarding `c1ccc2[nH]c(-c3cscn3)nc2c1`, the result was inactive.
Consider `O=C(O)C1(C(=O)Nc2ccc(Cl)cc2Cl)CC1`, for which the half-maximal activity concentration (AC50) is 69.2 µM (active).
With `CCCOC(=O)c1ccc(C(=O)OCCC)nc1`, the compound was called inactive.
In the case of `CCC(C)OC(=O)N1CCCCC1CCO` (stereo not given), the result was inactive.
With `Cc1nn(C)c(Oc2ccccc2)c1C=NOCc1ccc(C(=O)OC(C)(C)C)cc1`, the outcome was inactive.
As for `CC(=O)S[C@@H]1CC2=CC(=O)CC[C@]2(C)[C@H]2CC[C@@]3(C)[C@@H](CC[C@@]34CCC(=O)O4)[C@H]12`, the half-maximal activity concentration (AC50) was 50 µM (active).
In the case of `CSC(=O)c1cccc2nnsc12`, the call was inactive.
On to `O=C(c1ccccc1)C1CCCCC1`, for which the compound was called inactive.
With `CCCCC(CC)COC(=O)c1ccccc1C(=O)O` (stereo not given), the compound was classed as inactive.
For the compound `CN(C)C(=O)Nc1ccc(Cl)c(Cl)c1`, the AC50 is 21.7 µM (active).
Consider `CC(=O)[C@H]1CC[C@H]2[C@@H]3CCC4=CC(=O)CC[C@]4(C)[C@H]3CC[C@]12C`, for which the compound was called inactive.
Turning to `CCCCCOC(=O)COc1cc(N2C(=O)C3=C(CCCC3)C2=O)c(F)cc1Cl`, the outcome was inactive.
For the compound `CCNc1nc(N)nc(Cl)n1`, the compound was classed as inactive.
`COC(=O)c1ccc(I)cc1S(=O)(=O)NC(=O)Nc1nc(C)nc(OC)n1`: the compound was called inactive.
Turning to `CCN(Cc1c(F)cccc1Cl)c1c([N+](=O)[O-])cc(C(F)(F)F)cc1[N+](=O)[O-]`, the call was inactive.
In the case of `CCOC(=O)NCCOc1ccc(Oc2ccccc2)cc1`, the outcome was inactive.
Regarding `N[C@@H](Cc1cc(I)c(Oc2ccc(O)c(I)c2)c(I)c1)C(=O)O`, the compound was classed as inactive.
On to `O=C(Nc1ccc([N+](=O)[O-])cc1Cl)c1cc(Cl)ccc1O`, for which the AC50 was 1.97 µM (active).
